Results on five compounds are retold here after PubChem BioAssay (EPA / NIEHS).

Each structure is given as a SMILES string. Inconclusive results are not listed. Where a structure was tested more than once in an assay, its records may differ in their call. Active and inactive are the calls of the source. How the source made its calls, unless noted: active means hit-call score of the fitted dose curve at least 0.9, where 1 is the maximum; inconclusive means response in the unintended direction; inactive means score below 0.9.

Assay [1] in a line: ATG_GRE_CIS: Attagene CIS-FACTORIAL HepG2 Assay for human Glucocorticoid Response Elements (GRE) (AID 2282947; active means hit-call score of the fitted dose curve at least 0.9, where 1 is the maximum; inactive means score below 0.9). The settings on record: HepG2 GRE cis-reporter, Attagene multiplex mRNA; actives raise or lower the signal. The method in brief: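 HepG2, transient cis-reporter transfection, 24 h. Reporter mRNA: RT-PCR then CE, fluorescence. Fit both directions vs DMSO.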
The target of assay [2] is Transcription factor Sp1 (Homo sapiens) (UniProt P08047). The assay is described as follows: ATG_Sp1_CIS: Attagene CIS-FACTORIAL HepG2 Assay for human Specificity Protein 1 (Sp1) (AID 2282961; active means hit-call score of the fitted dose curve at least 0.9, where 1 is the maximum; inactive means score below 0.9). Particulars: HepG2 Sp1 cis-reporter transcription, actives raise or lower the signal. In short, it runs like this:
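Chemicals are dosed onto HepG2 cells transfected with multiple cis-promoter reporter constructs, and after 24 h reporter RNA is reverse-transcribed, PCR-amplified and resolved by capillary electrophoresis for fluorescence quantitation; activity is scored up or down against DMSO.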

Assay [3] concerns the target Signal transducer and activator of transcription 3 (Homo sapiens) (UniProt P40763). Description: ATG_STAT3_CIS: Attagene CIS-FACTORIAL HepG2 Assay for human Signal Transducer and Activator of Transcription 3 (STAT3) (AID 2282963; active means hit-call score of the fitted dose curve at least 0.9, where 1 is the maximum; inactive means score below 0.9). The settings on record: HepG2, Attagene cis-factorial STAT3 reporter transcription; actives raise or lower the signal. In short, it runs like this: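 Uses human liver HepG2 transiently carrying cis-regulated reporter transcription units. Following 24 h dosing, reporter mRNA induction was detected by RT-PCR and capillary electrophoresis, analysed bidirectionally versus DMSO.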

Assay [4] concerns the target Hepatocyte nuclear factor 4-alpha (Homo sapiens) (UniProt P41235). The assay is described as follows: ATG_HNF4a_TRANS: Attagene TRANS-FACTORIAL HepG2 Assay for human Hepatocyte Nuclear Factor 4 alpha (HNF4a) (AID 2282982). The settings on record: HepG2 HNF4a transactivation reporter, mRNA readout. In short, it runs like this:
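Using HepG2 liver cells transfected with GAL4-UAS reporter units, chemical-induced mRNA increases were assessed after 24 hours. Fluorescent RT-PCR fragments were separated by capillary electrophoresis and compared with DMSO negative controls.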

The nature of assay [5]: ATG_M_32_TRANS: Attagene TRANS-FACTORIAL HepG2 Assay for M32 Transcription Factor (Internal Marker) (AID 2282984).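 Further: transcript level of a background control reporter unit measured by RT-PCR and capillary electrophoresis.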 The settings on record: HepG2 Attagene TRANS M32 internal marker reporter. In short, it runs like this:
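Fluorescence-detected mRNA induction, HepG2 liver cells, 24 h after dosing. Multiple GAL4-UAS reporter units introduced by transient transfection; background-control endpoint analysed for gain of signal against DMSO.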

For assay [6], the target named is Transcriptional activator Myb (Homo sapiens) (UniProt P10242). The assay is described as follows: ATG_Myb_CIS: Attagene CIS-FACTORIAL HepG2 Assay for human Myeloblastosis (Myb) Proto-Oncogene Transcription Factor (AID 2282986; active means hit-call score of the fitted dose curve at least 0.9, where 1 is the maximum; inactive means score below 0.9). The settings on record: HepG2 Attagene CIS-FACTORIAL Myb reporter transcription; actives raise or lower the signal. The method in brief: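 Using HepG2 liver cells bearing transiently transfected cis-promoter reporter constructs, the assay measures induction or loss of reporter mRNA after 24 hours of dosing. Detection used fluorescently labeled RT-PCR products separated by capillary electrophoresis.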

Assay [7] has as its target Peroxisome proliferator-activated receptor gamma (Homo sapiens) (UniProt P37231). Description: ATG_PPARg_TRANS: Attagene TRANS-FACTORIAL HepG2 Assay for human Peroxisome Proliferator-activated Receptor-gamma (PPARg) (AID 2283007). In short, it runs like this: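 Chimeric NR-Gal4 transactivation is measured in transiently transfected HepG2 cells by reporter mRNA induction at 24 h. Detection uses RT-PCR with fluorescent labelling and capillary electrophoresis; DMSO defines baseline.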

Assay [8] addresses human Retinoid X Receptor beta (RXRb), RXRB (gene 6257) (UniProt P28702). The assay is described as follows: ATG_RXRb_TRANS: Attagene TRANS-FACTORIAL HepG2 Assay for human Retinoid X Receptor beta (RXRb) (AID 2283013). The method in brief:
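Read-out: reporter mRNA induction via RT-PCR plus capillary electrophoresis fluorescence, analysed as signal increase relative to DMSO. Cells were human HepG2, transiently transfected with GAL4-UAS reporter constructs and chimeric receptor-Gal4 fusions, dosed for 24 h.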

Assay [9] is described as follows: ACEA_ER_AUC_viability: ACEA Biosciences xCELLigence Real-Time Cell Analysis on Estrogen Receptor Agonism for Viability (AID 2283782).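 Further: hit means loss of impedance signal meaning reduced cell growth or viability.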 In short, it runs like this: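 Continuous-exposure impedance cell analysis uses T-47D cells in charcoal-stripped serum, eight 1:4 dilutions topping at 100 uM final, biological duplicate. Area under the growth curve at 80 h is fitted against DMSO baseline.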

Assay [10] can be described thus: ATG_PBREM_CIS: Attagene CIS-FACTORIAL HepG2 Assay for human Phenobarbital-responsive Enhancer Module (PBREM) (AID 2282955; active means hit-call score of the fitted dose curve at least 0.9, where 1 is the maximum; inactive means score below 0.9). Particulars: HepG2 PBREM cis-reporter, Attagene multiplexed transcription; actives raise or lower the signal. The method in brief: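 Multiplexed cis-reporter readout in human hepatoma HepG2 cells; PBREM-regulated transcript quantified after 24 h exposure by fluorescent RT-PCR fragment analysis. Signal changes up or down fitted relative to DMSO.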

The nature of assay [11]: ATG_NFI_CIS: Attagene CIS-FACTORIAL HepG2 Assay for human Nuclear Factor I (NFI) (AID 2282989; active means hit-call score of the fitted dose curve at least 0.9, where 1 is the maximum; inactive means score below 0.9). Particulars: HepG2 cis-regulatory reporter, NFI response element transcription; actives raise or lower the signal. In short, it runs like this:
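HepG2, transient MRTU, 24 h exposure; RNA→cDNA→PCR→FAM label→HpaI→CE fluorescence. Bidirectional fit, DMSO = baseline.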

Assay [12] is described as follows: TOX21_p53_BLA_p2_viability: Viability Assessment in the Tox21 HCT-116 p53 Agonism Beta-lactamase Assay, Phase 2 (AID 2283591).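 Further: actives lower the ATP signal meaning cytotoxicity.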 The method in brief: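 HCT-116 p53-bla cells (4000/well) rested 5 h at 37C, then received compounds in DMSO (217-fold dilution) for 16 h at 37C, 5% CO2. After the CCF4 read, CellTiter-Glo was added; ATP luminescence was read after 30 min at room temperature.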

Assay [13] concerns the target Cellular tumor antigen p53 (Homo sapiens) (UniProt P04637). The assay is described as follows: TOX21_p53_BLA_p2_ratio: Tox21 HCT-116 p53 Agonism Beta-lactamase Assay, Ratio, Phase 2 (AID 2283592). The method in brief:
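Readout: blue/green (460/530 nm) FRET emission ratio after 2 h CCF4-AM loading at room temperature, excitation 405 nm. HCT116 p53 bla cells, 16 h compound exposure at 37C, 5% CO2; agonist direction fitted against DMSO baseline.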

Assay [14] shares this target. The assay is described as follows: TOX21_p53_BLA_p3_ratio: Tox21 HCT-116 p53 Agonism Beta-lactamase Assay, Ratio, Phase 3 (AID 2283596). In short, it runs like this: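 Cells were seeded at 4000/well, rested 5 h at 37C, then dosed with DMSO compound solutions (217-fold dilution) for 16 h. CCF4-AM substrate was loaded for 2 h at room temperature, and the 460/530 nm emission ratio was fitted for gain of signal versus DMSO.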

Assay [15] in a line: TOX21_p53_BLA_p4_viability: Viability Assessment in the Tox21 HCT-116 p53 Agonism Beta-lactamase Assay, Phase 4 (AID 2283597).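 Further: hits lower the luminescence signal meaning cytotoxicity.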 The method in brief:
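ATP content by CellTiter-Glo luminescence, 30 min RT, read after the beta-lactamase ratio step. Cells: HCT116, 4000/well, compound added after 5 h, exposure 16 h at 37C. Signal loss = reduced viability.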

Assay [16] concerns the target Cellular tumor antigen p53 (Homo sapiens) (UniProt P04637). Description: TOX21_p53_BLA_p5_ratio: Tox21 HCT-116 p53 Agonism Beta-lactamase Assay, Ratio, Phase 5 (AID 2283599). In short, it runs like this:
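HCT-116 cells carrying a p53-inducible beta-lactamase reporter were seeded at 4000 cells/well and dosed after 5 h with compound in DMSO (217-fold dilution). After 16 h at 37C, CCF4-AM substrate was added for 2 h, and the 460/530 nm emission ratio was scored as gain-of-signal versus DMSO.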

Assay [17] in a line: TOX21_p53_BLA_p5_viability: Viability Assessment in the Tox21 HCT-116 p53 Agonism Beta-lactamase Assay, Phase 5 (AID 2283600). The method in brief: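 ATP luminescence (CellTiter-Glo, 30 min, RT) served as the viability read-out, with loss of signal indicating cytotoxicity. Compounds in DMSO were pinned at a 217-fold dilution onto 4000 cells/well and incubated 16 h, 37C.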
Assay [18] has as its target Cellular tumor antigen p53 (Homo sapiens) (UniProt P04637). The assay is described as follows: TOX21_p53_BLA_p4_ratio: Tox21 HCT-116 p53 Agonism Beta-lactamase Assay, Ratio, Phase 4 (AID 2283601). The method in brief: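 HCT116 cells carrying an inducible beta-lactamase reporter were plated at 4000 cells/well, rested 5 h, then exposed to compounds in DMSO (217-fold dilution) for 16 h at 37C. CCF4-AM substrate was loaded 2 h at room temperature; 460/530 nm emission ratio scored gain-of-signal versus DMSO.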

Assay [19] is described as follows: ATG_RORE_CIS: Attagene CIS-FACTORIAL HepG2 Assay for human RAR-related Orphan Receptor Element (RORE) (AID 2282959; active means hit-call score of the fitted dose curve at least 0.9, where 1 is the maximum; inactive means score below 0.9). Particulars: HepG2 Attagene cis-factorial RORE reporter, mRNA; actives raise or lower the signal. The method in brief:
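Transfect HepG2 with MRTUs; treat 24 h; extract RNA; RT with oligo(dT); PCR with reporter-specific primers; 6-FAM primer extension; HpaI digest 2 h at 37 C; capillary electrophoresis. Fit vs DMSO, bidirectional.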

Assay [20] is described as follows: ATG_M_06_TRANS: Attagene TRANS-FACTORIAL HepG2 Assay for M06 Transcription Factor (Internal Marker) (AID 2282983).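 Further: reporter transcript level by RT-PCR then capillary electrophoresis fluorescence.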 Particulars: HepG2 Attagene TRANS M06 internal marker reporter. In short, it runs like this: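 Read-out: fluorescent reporter cDNA fragments resolved by capillary electrophoresis after RT-PCR and HpaI cut. Source cells were HepG2 carrying transfected multi-reporter GAL4 constructs, dosed 24 h. Increase over DMSO control analysed.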

The AC50 is the midpoint of the concentration-response curve, whichever way the signal moves.

Chain of Transcriptional activator Myb (Homo sapiens) (P10242 whole entry, looked up): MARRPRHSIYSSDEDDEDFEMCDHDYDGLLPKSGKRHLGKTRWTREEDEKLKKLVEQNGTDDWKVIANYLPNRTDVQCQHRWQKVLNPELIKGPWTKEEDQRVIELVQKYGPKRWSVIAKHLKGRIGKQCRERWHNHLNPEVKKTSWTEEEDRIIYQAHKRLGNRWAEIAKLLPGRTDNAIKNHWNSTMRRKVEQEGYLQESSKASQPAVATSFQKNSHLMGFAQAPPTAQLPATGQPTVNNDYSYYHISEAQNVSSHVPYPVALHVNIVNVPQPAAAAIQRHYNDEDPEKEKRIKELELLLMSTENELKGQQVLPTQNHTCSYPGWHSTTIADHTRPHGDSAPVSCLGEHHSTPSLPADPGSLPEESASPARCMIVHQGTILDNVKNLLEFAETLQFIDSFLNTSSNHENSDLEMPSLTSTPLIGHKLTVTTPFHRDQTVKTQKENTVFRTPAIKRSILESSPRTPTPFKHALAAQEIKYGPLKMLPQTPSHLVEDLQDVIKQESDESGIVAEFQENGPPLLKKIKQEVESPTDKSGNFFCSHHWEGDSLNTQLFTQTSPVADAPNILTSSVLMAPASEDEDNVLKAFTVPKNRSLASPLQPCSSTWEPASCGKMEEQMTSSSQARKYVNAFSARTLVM
Chain of Peroxisome proliferator-activated receptor gamma (Homo sapiens) (P37231 whole entry, looked up, the tested form may be a part): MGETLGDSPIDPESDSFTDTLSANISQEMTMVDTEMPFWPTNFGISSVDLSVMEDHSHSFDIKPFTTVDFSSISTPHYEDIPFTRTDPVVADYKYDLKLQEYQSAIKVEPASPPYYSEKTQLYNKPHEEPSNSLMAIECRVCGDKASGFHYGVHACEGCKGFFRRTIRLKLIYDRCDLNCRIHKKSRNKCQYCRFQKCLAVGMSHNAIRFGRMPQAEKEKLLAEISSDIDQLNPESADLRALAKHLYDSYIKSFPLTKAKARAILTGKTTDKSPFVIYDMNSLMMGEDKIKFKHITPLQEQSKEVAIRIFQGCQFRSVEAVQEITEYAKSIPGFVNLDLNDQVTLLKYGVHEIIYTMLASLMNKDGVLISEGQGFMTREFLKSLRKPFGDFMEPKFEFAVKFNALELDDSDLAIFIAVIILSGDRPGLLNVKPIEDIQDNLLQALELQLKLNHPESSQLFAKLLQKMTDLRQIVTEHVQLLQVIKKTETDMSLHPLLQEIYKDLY
Chain of Hepatocyte nuclear factor 4-alpha (Homo sapiens) (P41235 whole entry, looked up, the tested form may be a part): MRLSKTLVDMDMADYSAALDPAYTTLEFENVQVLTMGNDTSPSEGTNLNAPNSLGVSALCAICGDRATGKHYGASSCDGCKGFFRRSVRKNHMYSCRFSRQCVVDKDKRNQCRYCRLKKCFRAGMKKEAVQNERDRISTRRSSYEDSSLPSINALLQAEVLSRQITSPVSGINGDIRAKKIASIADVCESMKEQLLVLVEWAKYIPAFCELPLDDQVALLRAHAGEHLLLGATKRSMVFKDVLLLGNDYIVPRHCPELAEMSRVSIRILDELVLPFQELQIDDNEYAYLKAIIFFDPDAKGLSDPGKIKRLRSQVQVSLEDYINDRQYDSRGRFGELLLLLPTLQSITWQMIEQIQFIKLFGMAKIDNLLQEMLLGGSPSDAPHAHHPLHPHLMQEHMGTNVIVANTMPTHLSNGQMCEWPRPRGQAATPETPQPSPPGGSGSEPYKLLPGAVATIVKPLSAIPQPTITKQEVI
Chain of Transcription factor Sp1 (Homo sapiens) (P08047 whole entry, looked up): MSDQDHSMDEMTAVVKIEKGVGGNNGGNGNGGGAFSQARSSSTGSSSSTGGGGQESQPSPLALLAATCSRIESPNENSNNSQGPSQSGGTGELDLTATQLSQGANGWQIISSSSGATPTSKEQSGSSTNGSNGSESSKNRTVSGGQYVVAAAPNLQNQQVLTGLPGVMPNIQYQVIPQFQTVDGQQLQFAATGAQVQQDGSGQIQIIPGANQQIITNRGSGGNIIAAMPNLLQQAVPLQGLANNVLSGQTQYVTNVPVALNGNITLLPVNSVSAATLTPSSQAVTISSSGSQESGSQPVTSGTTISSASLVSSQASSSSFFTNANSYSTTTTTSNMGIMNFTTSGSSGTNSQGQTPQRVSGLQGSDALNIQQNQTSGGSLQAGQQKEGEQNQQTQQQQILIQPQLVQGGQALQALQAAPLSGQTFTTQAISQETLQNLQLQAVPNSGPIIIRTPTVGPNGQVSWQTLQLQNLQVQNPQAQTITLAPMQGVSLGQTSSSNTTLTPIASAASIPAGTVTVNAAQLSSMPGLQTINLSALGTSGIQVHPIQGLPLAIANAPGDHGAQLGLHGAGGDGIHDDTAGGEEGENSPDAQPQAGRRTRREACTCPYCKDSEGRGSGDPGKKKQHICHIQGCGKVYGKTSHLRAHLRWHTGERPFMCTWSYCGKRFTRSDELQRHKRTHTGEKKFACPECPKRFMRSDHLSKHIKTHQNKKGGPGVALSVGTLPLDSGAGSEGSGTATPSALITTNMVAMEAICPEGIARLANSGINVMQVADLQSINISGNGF
Chain of Cellular tumor antigen p53 (Homo sapiens) (P04637 whole entry, looked up): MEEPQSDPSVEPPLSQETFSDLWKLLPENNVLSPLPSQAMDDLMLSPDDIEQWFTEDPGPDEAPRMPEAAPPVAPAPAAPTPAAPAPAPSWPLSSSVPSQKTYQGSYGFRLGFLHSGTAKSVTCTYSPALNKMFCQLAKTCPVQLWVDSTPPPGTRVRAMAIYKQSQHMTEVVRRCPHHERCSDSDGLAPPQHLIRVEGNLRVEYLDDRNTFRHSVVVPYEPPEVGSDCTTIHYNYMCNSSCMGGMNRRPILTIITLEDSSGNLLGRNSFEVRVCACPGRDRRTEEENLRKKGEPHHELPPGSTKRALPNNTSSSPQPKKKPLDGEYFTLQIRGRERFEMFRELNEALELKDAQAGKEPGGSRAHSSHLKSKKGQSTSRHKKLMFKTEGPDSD
Chain of human Retinoid X Receptor beta (RXRb), RXRB (gene 6257) (P28702 whole entry, looked up, the tested form may be a part): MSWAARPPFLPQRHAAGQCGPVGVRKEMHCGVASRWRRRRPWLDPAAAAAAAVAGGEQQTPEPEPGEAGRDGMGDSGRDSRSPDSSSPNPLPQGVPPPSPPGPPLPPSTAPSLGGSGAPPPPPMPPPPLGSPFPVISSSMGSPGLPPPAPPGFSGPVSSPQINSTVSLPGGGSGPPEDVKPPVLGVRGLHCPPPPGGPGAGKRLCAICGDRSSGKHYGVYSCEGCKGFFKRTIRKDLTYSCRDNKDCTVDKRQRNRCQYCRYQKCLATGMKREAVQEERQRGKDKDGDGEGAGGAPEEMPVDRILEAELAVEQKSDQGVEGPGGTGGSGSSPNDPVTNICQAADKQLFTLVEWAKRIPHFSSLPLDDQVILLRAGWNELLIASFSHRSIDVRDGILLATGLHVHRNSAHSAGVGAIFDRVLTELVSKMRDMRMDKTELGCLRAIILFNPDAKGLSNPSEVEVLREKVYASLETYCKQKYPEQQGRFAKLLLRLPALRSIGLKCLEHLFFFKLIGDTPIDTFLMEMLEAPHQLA
Chain of Signal transducer and activator of transcription 3 (Homo sapiens) (P40763 whole entry, looked up): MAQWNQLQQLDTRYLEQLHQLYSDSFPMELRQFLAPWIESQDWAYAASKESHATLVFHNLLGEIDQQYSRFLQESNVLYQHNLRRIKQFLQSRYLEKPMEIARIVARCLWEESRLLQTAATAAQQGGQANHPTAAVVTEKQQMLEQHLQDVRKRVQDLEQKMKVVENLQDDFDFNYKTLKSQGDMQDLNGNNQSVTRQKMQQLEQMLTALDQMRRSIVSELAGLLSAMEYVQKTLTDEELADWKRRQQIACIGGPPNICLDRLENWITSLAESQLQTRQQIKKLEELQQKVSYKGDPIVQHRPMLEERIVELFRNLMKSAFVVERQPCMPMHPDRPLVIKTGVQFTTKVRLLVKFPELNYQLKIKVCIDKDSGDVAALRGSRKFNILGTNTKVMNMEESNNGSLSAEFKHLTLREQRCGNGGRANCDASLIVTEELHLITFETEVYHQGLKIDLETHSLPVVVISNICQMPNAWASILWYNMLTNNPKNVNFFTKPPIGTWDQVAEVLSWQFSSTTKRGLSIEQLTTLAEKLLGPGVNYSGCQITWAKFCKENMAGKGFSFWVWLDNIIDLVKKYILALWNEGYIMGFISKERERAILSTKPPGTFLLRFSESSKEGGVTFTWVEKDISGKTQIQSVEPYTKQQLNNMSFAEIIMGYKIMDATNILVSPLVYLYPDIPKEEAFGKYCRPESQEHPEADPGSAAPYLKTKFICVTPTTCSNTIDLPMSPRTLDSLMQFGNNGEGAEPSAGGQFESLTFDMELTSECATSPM

For the compound `O=C(O)CCl`, the outcome in assay [1], in assay [2], in [3], in assay [4], in assay [5] and in assay [6] was inactive. Besides, the compound was classed as inactive in assay [7], in assay [8] and in assay [9].
Take `O=C(O)C(Br)Br`: the compound was called inactive in assay [1], in assay [10], in assay [2], in [3], in [4] and in assay [6]. The compound was classed as inactive in assay [11], in [12], in assay [13], in [14], in assay [15] and in assay [16]. Further, the compound was classed as inactive in assay [17], in assay [18] and in assay [9].
As for `N#CCCCl`, the result in assay [1], in assay [10], in assay [19], in assay [2], in assay [3] and in assay [4] was inactive. Besides, the compound was classed as inactive in assay [20], in [8], in [12], in assay [13], in assay [14] and in assay [15]. For the same compound, the outcome in [16] and in [17] was inactive.
Turning to `CC1OC(C)OC(C)O1` (configuration not stated), the result in assay [19], in assay [2], in assay [4], in assay [5], in assay [7] and in assay [12] was inactive. In addition, the result in assay [13], in assay [14], in [16], in assay [17], in assay [18] and in assay [9] was inactive. Further, in assay [14], the AC50 was 34.1 µM (active).
In the case of `CC(Cc1ccc(C(C)(C)C)cc1)CN1C[C@@H](C)O[C@@H](C)C1` (some centres not stated), the compound was called inactive in assay [1], in [19], in assay [4], in assay [20], in assay [5] and in assay [6]. In addition, the result in assay [8], in assay [12], in assay [13], in [14], in assay [15] and in assay [17] was inactive. In assay [18], the outcome was inactive. Also, the concentration at half-maximal activity (AC50) in assay [10] was 12.8 µM (active); in assay [7], 21.7 µM (active); in assay [9], 89.5 µM (active).
